Among the data in ChEMBL document CHEMBL3988442, “University of Dundee, Small-Polar-MMV Screening Library” (2021) are Percent Effect values, retold here.

What all share (parameters): scale not given: direction of the effect not stated beside the values
The target of experiment [1] is Protein translocase subunit SecA (Escherichia coli (strain K12)) (UniProt P10408). Briefly: Assay to Identify E. coli SecA ATPase Inhibitors. In kind it is functional. The note with it: 30 µM.
Experiment [2] deals with T1, Ubiquitin-activating enzyme e1, putative (Leishmania donovani (strain BPK282A1)) (UniProt E9BSI1).
T1 sequence (whole entry): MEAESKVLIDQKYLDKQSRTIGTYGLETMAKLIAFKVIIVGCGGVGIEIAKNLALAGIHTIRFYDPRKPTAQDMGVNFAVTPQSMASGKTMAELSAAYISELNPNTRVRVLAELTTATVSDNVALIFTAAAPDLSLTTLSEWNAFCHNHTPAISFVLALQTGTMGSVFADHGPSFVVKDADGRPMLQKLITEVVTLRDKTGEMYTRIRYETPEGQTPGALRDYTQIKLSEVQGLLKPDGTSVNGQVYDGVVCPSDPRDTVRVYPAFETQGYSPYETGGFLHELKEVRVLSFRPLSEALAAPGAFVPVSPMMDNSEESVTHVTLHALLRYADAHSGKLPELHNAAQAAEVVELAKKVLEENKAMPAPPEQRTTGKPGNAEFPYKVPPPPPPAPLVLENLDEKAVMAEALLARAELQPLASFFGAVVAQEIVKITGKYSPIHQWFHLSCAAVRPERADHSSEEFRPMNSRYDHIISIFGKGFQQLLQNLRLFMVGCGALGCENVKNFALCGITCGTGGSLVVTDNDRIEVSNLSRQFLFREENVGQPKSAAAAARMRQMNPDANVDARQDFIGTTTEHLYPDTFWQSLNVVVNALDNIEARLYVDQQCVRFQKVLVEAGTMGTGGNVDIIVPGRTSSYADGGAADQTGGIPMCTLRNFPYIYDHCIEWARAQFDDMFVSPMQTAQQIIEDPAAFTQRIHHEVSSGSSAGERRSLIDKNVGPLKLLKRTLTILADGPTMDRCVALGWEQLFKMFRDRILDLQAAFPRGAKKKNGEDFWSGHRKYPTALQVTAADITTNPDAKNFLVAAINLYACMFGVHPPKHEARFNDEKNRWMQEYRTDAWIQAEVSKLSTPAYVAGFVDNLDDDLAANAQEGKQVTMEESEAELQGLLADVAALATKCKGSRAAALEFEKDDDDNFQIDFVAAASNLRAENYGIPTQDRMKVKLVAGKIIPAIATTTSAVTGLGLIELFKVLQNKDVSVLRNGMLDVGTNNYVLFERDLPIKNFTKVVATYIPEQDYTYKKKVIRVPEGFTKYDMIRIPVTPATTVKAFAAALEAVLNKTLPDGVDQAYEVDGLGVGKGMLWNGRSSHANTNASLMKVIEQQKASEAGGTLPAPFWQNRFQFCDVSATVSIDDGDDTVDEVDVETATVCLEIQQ
In words: Leishmania donovani Ubiquitin Activating Enzyme (LdE1). In kind it is functional. The note with it: 30 µM.

Experiment [3] has as its target AMP-activated protein kinase, AMPK (Homo sapiens) (UniProt P54646+O43741+P54619+Q9UGJ0+Q9Y478+Q13131+Q9UGI9). In words: AMP-dependent Kinase enzyme assay. An in vitro enzyme assay that detects ADP turnover that is directly proportional to AMPK activity. This uses naive AMPK that is activated during the assay with MK-8722. The note with it: 30 µM. In kind it is functional.

Experiment [4] addresses Sialic acid-binding Ig-like lectin 9 (Homo sapiens) (UniProt Q9Y336). Briefly: Hs-Siglec9 ALPHAscreen SOP 20170721. The note with it: 10 µM. In general terms: Alpha assays give light when donor and acceptor beads are brought close together.
In a further experiment the test system is Trypanosoma cruzi. Briefly: Trypanosoma cruzi phosphomannomutase and mannose-1-phosphate guanylyltransferase assay. In kind it is functional. The note with it: 10 µM.
In experiment [5] the target is T2, Arginase-2, mitochondrial (Homo sapiens) (UniProt P78540).
T2 sequence (whole entry): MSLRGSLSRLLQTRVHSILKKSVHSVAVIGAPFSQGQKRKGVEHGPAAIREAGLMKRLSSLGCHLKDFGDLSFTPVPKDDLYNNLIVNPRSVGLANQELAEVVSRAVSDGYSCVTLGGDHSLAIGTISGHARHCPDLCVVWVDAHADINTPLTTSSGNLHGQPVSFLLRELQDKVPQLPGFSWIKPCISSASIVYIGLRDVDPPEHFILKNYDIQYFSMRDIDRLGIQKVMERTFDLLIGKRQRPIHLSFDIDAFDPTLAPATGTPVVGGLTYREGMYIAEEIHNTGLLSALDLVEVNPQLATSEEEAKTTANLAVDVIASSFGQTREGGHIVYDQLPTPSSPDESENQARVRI
In words: in vitro enzyme assay to detect the production of urea directly proportional to the activity of Arginase II. Note: in the data most compounds retested in dose-response had high values. The note with it: 33.3 µM. Type of experiment: functional.

In experiment [6] the target is T3, Proteasome subunit beta (Trypanosoma cruzi) (UniProt O96673).
T3 sequence (whole entry): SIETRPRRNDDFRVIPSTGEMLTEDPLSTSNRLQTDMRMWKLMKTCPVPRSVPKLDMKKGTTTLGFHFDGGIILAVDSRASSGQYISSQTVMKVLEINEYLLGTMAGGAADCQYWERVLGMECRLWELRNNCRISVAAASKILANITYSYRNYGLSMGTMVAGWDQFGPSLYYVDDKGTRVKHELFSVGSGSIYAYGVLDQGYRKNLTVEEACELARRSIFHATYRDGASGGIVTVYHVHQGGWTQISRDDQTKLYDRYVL
Briefly: Trypanosoma cruzi proteasome chymotrypsin-like activity (TcProtChymo) assay. Note: in the data most compounds retested in dose-response had high values. In kind it is functional. The note with it: 9.37 µM.

Another experiment is filed under the species Homo sapiens. Briefly: To identify inhibition of the IFN signalling (Jak-Stat) pathway via expression of an eGFP reporter gene under the control of an IFN-stimulated response element (ISRE) containing MxA promoter. Type of experiment: functional. The note with it: 30 µM. Background: Reporter assays use an easily measured gene product as a stand-in for the process of interest.

Experiment [7] deals with T4, Tyrosyl-tRNA synthetase, putative (Trypanosoma cruzi (strain CL Brener)) (UniProt Q4DSP6).
T4 sequence (whole entry): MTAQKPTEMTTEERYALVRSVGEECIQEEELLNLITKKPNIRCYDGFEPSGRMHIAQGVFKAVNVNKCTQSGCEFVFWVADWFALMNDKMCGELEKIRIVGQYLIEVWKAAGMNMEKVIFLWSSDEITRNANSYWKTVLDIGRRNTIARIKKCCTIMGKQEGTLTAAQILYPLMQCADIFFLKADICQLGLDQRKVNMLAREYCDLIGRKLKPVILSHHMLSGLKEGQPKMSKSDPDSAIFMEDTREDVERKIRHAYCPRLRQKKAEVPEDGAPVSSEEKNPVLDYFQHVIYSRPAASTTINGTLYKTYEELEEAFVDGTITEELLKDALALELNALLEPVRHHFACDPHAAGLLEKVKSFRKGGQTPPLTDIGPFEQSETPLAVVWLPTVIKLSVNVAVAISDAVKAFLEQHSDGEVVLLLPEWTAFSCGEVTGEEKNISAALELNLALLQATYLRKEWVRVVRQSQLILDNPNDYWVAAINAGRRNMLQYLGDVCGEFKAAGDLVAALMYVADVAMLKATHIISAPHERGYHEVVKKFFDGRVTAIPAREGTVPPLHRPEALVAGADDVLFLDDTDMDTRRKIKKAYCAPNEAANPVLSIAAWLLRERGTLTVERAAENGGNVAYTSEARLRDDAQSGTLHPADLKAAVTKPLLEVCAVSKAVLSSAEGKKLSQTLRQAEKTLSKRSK
In words: Trypanosoma cruzi tyrosyl tRNA synthetase (TcYRS) _High Tyrosine SOP. Note: in the data most compounds retested in dose-response had high values. In kind it is functional. The note with it: 30 µM.

The target of experiment [8] is T4, Tyrosyl-tRNA synthetase, putative (Trypanosoma cruzi (strain CL Brener)). Briefly: Trypanosoma cruzi tyrosyl tRNA synthetase (TcYRS) SOP. Type of experiment: functional. The note with it: 30 µM.
Experiment [9] addresses Chromo domain-containing protein 1 (Saccharomyces cerevisiae (strain ATCC 204508 / S288c) (Baker's yeast)) (UniProt P32657). In words: ScCHD-1 Enzyme Inhibition Assay. Note: in the data most compounds retested in dose-response had high values. Type of experiment: functional. The note with it: 30 µM.

For some of these results: Potency and affinity values are given separately.

Sialic acid-binding Ig-like lectin 9 (Homo sapiens), sequence (Q9Y336 whole entry): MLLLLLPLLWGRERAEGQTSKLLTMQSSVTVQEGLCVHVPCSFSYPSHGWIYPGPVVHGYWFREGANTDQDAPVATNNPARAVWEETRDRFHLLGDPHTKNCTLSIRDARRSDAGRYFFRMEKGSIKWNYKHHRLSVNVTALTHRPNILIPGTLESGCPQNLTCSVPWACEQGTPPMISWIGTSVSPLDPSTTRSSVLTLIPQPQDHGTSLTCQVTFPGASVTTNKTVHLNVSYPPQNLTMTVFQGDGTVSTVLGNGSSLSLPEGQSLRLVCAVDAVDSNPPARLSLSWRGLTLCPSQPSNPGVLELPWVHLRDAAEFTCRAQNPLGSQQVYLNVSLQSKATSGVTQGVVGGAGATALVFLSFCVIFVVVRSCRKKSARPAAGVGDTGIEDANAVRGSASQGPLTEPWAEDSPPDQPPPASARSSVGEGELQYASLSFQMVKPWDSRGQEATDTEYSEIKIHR
Chromo domain-containing protein 1 (Saccharomyces cerevisiae (strain ATCC 204508 / S288c) (Baker's yeast)), sequence (P32657 whole entry, the tested form may be a part): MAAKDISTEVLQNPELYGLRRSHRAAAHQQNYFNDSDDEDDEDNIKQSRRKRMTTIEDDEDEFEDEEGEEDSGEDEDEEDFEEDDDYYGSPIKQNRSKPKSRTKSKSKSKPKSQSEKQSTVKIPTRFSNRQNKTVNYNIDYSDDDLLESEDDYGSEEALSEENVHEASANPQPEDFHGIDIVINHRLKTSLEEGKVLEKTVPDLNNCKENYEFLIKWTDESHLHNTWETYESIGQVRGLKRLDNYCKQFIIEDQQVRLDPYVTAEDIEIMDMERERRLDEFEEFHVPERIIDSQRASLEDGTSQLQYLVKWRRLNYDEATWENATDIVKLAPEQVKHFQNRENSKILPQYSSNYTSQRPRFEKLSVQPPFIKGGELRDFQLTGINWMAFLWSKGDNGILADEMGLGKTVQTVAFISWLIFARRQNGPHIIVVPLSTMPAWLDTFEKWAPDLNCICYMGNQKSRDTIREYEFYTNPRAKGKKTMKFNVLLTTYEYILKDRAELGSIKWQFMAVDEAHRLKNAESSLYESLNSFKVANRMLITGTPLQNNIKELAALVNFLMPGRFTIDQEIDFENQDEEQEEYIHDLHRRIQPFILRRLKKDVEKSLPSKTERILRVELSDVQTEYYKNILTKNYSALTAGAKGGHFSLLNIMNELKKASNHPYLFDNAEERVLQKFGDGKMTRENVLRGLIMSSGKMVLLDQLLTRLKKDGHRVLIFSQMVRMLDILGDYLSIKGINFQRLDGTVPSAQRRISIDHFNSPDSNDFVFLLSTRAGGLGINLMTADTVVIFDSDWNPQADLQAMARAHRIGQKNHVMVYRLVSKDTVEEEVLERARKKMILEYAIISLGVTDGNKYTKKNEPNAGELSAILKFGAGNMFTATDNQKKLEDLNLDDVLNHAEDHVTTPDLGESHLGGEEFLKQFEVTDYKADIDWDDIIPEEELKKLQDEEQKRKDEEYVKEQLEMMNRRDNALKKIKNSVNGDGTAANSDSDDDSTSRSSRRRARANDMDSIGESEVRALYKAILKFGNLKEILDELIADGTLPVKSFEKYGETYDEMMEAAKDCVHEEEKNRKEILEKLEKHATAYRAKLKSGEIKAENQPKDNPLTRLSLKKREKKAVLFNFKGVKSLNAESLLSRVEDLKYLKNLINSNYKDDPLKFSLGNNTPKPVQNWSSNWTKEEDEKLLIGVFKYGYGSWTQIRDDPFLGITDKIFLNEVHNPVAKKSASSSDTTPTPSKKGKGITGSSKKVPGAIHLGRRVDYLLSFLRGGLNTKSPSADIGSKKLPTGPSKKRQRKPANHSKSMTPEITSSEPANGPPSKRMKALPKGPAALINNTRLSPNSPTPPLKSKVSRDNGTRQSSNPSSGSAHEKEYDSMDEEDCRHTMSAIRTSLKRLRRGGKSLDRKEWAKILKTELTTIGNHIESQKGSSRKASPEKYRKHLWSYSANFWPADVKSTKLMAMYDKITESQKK
Protein translocase subunit SecA (Escherichia coli (strain K12)), sequence (P10408 whole entry): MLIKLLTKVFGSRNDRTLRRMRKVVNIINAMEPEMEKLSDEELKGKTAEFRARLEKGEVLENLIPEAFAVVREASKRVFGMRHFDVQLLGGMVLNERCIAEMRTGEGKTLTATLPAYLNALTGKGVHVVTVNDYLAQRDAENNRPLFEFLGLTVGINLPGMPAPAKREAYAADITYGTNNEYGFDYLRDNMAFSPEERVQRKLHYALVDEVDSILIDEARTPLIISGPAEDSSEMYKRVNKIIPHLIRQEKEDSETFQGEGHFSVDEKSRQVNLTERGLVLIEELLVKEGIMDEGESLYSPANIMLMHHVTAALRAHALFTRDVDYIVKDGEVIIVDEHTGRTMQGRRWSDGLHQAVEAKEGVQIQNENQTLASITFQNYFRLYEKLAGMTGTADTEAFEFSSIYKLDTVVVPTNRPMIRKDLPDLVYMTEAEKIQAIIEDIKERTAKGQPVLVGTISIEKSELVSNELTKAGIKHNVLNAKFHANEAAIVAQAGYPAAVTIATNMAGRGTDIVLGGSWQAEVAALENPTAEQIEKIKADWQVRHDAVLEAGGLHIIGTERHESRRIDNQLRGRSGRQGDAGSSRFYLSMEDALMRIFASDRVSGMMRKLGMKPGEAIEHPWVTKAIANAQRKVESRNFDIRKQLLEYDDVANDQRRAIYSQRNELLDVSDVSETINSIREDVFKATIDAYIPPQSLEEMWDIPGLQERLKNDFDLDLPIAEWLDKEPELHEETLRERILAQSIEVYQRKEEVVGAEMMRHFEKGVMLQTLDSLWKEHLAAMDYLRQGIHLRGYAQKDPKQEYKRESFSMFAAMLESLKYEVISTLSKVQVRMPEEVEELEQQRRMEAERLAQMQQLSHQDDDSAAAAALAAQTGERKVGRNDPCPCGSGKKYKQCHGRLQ

Take `CC(C)(C)N1CC(C(=O)N2CCN(CCn3cccc3)CC2)CC1=O` (stereo not drawn): the Percent Effect in experiment [1] was -6.81%; in [2], 10.7%; in experiment [3] it was -6.2%; in [4], 27.1%; in the experiment on Trypanosoma cruzi, 4.97%; in experiment [5] it was 22.4%. Moreover, the Percent Effect in experiment [6] was 12%; in the experiment filed under Homo sapiens, 5.12%; in [7], 4.92%; in experiment [8] it was 8.64%; in [9] it was -4.28%.
Consider `Cc1nc(C)n(CC2CN(Cc3cccnc3)CCO2)n1` (stereo not drawn), for which the Percent Effect in [1] was -3.52%; in [2], 21.1%; in [3], -7.06%; in experiment [4], -5.07%; in the experiment on Trypanosoma cruzi, -2.33%; in experiment [5] it was 2.52%. The Percent Effect was 6.85% in [6]; -13.4% in the experiment filed under Homo sapiens; 9.36% in experiment [7]; 23.5% in experiment [8]; -5.32% in experiment [9].
For the compound `CC(C)N1CCC(Cc2cncc(-c3ccccc3C(=O)O)n2)CC1`, the Percent Effect in experiment [1] was -3.85%; in experiment [2] it was 8%; in experiment [3], 9.75%; in experiment [4], 5.58%; with Trypanosoma cruzi, -4.13%; in experiment [5] it was 0.699%. Moreover, the Percent Effect was 4.32% in experiment [6]; 13.7% in the experiment filed under Homo sapiens; 5.32% in experiment [7]; 8.97% in experiment [8]; -3.75% in experiment [9].
Consider `Cc1cc2n(n1)CC(CNCc1ccnc(-n3ccnc3C)c1)CN2` (stereo not drawn), for which the Percent Effect in experiment [1] is -2.38%; in experiment [2], 26.3%; in experiment [3], -14.2%; in [4], -7.03%; in the experiment with Trypanosoma cruzi, 7.52%; in experiment [5], -4.98%. Moreover, the Percent Effect in experiment [6] is 22.9%; in the experiment filed under Homo sapiens, 4.37%; in experiment [7], 3.43%; in experiment [8], 17.1%; in [9], -13.8%.
`CC(O)CN1CCN(Cc2csc(-c3ncccn3)n2)CC1` (stereo not drawn): the Percent Effect in experiment [1] is 1.21%; in [2] it was 7.89%; in [3], -3.51%; in experiment [4] it was -8.16%; in the experiment on Trypanosoma cruzi it was -3.02%; in experiment [5], 3.55%. Further, the Percent Effect in experiment [6] was 24.6%; in the experiment filed under Homo sapiens, 16.8%; in [7], 5.32%; in experiment [8], 15.6%; in experiment [9], -4.73%.
As for `Cc1nc(C)n(CC2CCCCN2CC(=O)Nc2nncs2)n1` (stereo not drawn), the Percent Effect in experiment [1] was -8.22%; in [2], 2.67%; in experiment [3] it was -1.04%; in [4], 1.02%; in the experiment with Trypanosoma cruzi, -2.04%; in [5] it was 2.6%. Besides, the Percent Effect in [6] is 2.79%; in the experiment filed under Homo sapiens, -3.85%; in experiment [7] it was 2.73%; in experiment [8] it was 11.1%; in experiment [9], -5.05%.
On to `CN(C(=O)c1cccc(C(=O)NS(C)(=O)=O)c1)c1ccccc1`, for which the Percent Effect was -5.66% in [1]; 15.6% in experiment [2]; 1.54% in [3]; 14.7% in [4]; 6.98% in the experiment with Trypanosoma cruzi; -24.8% in experiment [5]. In addition, the Percent Effect in [6] is 16.5%; in the experiment filed under Homo sapiens, 4.53%; in experiment [7] it was 6.45%; in experiment [8], 13.6%; in [9], -2.26%.
`Cn1ncc2c1NC(=O)CC2c1ccc(Cl)cc1Cl` (stereo not drawn): the Percent Effect in experiment [1] was -0.731%; in [2], 2.63%; in [3] it was 4.33%; in experiment [4] it was 1.29%; in the experiment on Trypanosoma cruzi, -8.67%; in experiment [5], -1.18%. Further, the Percent Effect in experiment [6] was 11.8%; in the experiment listed under Homo sapiens, 18%; in experiment [7] it was 0%; in experiment [8], 2.6%; in experiment [9], -4.32%.
